According to PubChem BioAssay AID720597 (Broad Institute, 2013):
Measured potencies and affinities stand elsewhere.

These compounds were tested against NAD-dependent protein deacylase sirtuin-5, mitochondrial (Homo sapiens) (UniProt Q9NXA8) (assay: blockers of sirtuin-5 peptide desuccinylation – biochemical, fluorescence imaging, cherry-pick, set 6, dose response (AID 720597;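 further: lower AMC signal can also come from blocking the trypsin step; 0% = median of neutral control wells and -100% = median of positive control wells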)). Conditions: Purified SirT5, succinyl-peptide-AMC/trypsin fluorescence; series mostly up to 15 µM; activity change, negative = inhibition: at the top concentration;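 active means fitted half-maximal dose no more than twice the top valid tested dose, for compounds that lower signal; inconclusive means fit invalid, or curve flat with activity between -70 and -30; inactive means potency past limit, curve flat within ±30, or signal increasing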.
NAD-dependent protein deacylase sirtuin-5, mitochondrial (Homo sapiens), sequence (Q9NXA8 whole entry, looked up): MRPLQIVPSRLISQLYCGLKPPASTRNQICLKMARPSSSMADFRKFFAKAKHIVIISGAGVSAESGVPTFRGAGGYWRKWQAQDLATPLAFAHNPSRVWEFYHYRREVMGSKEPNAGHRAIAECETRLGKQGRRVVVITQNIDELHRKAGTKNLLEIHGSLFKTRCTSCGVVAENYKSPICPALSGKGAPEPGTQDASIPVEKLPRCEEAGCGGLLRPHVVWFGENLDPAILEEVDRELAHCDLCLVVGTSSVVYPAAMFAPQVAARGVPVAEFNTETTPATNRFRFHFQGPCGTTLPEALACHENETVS

Activity change, negative = inhibition, inactive:
C[C@@H]1CN([C@@H](C)CO)C(=O)c2cc(NS(=O)(=O)c3ccc(Cl)cc3)ccc2O[C@@H](C)CCCCO[C@@H]1CN(C)C(=O)Nc1ccc(C(F)(F)F)cc1 -0.902%
Cc1ccccc1S(=O)(=O)N(C)C[C@H]1OCc2ccccc2-c2c(n(C)c3ccccc23)C(=O)N([C@@H](C)CO)C[C@@H]1C 2.1%
C[C@H](CO)N1C[C@H](C)[C@@H](CN(C)C(=O)NC2CCCCC2)Oc2cc(C#Cc3ccc(F)cc3)ccc2S1(=O)=O -9.23%
C[C@@H]1CN([C@H](C)CO)C(=O)Cc2cc(NC(=O)Cc3cn(C)c4ccccc34)ccc2O[C@@H]1CN(C)C 11.5%
O=C(C[C@H]1CC[C@H]2[C@@H](COC[C@@H](O)CN2S(=O)(=O)c2cccc(Cl)c2)O1)Nc1ccc(-c2ccccc2)cc1 25.5%
C[C@@H]1CN([C@@H](C)CO)S(=O)(=O)c2ccc(/C=C/c3ccccc3)cc2O[C@@H]1CN(C)C(=O)Nc1cc(F)ccc1F -20.6%
CC(C)CC#Cc1ccc2c(c1)O[C@@H](CN(C)C(=O)c1cccc(F)c1)[C@H](C)CN([C@@H](C)CO)S2(=O)=O -9.35%
C[C@H]1CN([C@@H](C)CO)C(=O)c2cccc(NC(=O)c3ccncc3)c2O[C@@H]1CN(C)S(C)(=O)=O 19.2%
C[C@@H]1CN([C@H](C)CO)C(=O)c2c(c3ccccc3n2C)-c2ccccc2CO[C@H]1CN(C)S(=O)(=O)c1ccc(C(F)(F)F)cc1 -8.07%
C[C@H]1CN([C@@H](C)CO)C(=O)c2cccc(NC(=O)CCCCCC(=O)Nc3ccccc3N)c2O[C@@H]1CN(C)Cc1ccc(-c2ccccc2)cc1 -32.2% [at 12 µM]
COc1cccc(C(=O)Nc2ccc3c(c2)C(=O)N(C)C[C@H](OC)[C@@H](C)CN(CCc2ccccc2)[C@@H](C)CO3)c1 -22.3%
COc1ccc(CN2C[C@@H](O)COC[C@H]3O[C@H](CC(=O)NCCN4CCCC4)CC[C@@H]32)cc1 -17.3%
COc1ccc(-c2cnc3c(c2)C(=O)N([C@@H](C)CO)C[C@H](C)[C@@H](CN(C)Cc2ccc(C(=O)O)cc2)O3)cc1 -18.3%
COc1ccc(S(=O)(=O)Nc2ccc3c(c2)CC(=O)N([C@@H](C)CO)C[C@@H](C)[C@H](CN(C)Cc2ccc(C(F)(F)F)cc2)O3)cc1 8.76%
C[C@@H]1CN([C@@H](C)CO)S(=O)(=O)c2ccc(C#C[C@@H](C)O)cc2O[C@H]1CN(C)Cc1ccc(-c2ccccc2)cc1 1.09%
C[C@H](CO)N1C[C@H](C)[C@H](CN(C)C(=O)Nc2cc(F)ccc2F)Oc2cc(/C=C/c3ccccc3)ccc2S1(=O)=O 27.6% [at 13.5 µM]
COc1cccc(C(=O)Nc2ccc3c(c2)C(=O)N(C)C[C@H](OC)[C@@H](C)CN(CCc2ccccc2)[C@H](C)CO3)c1 6.36%
O=C(Nc1ccccc1)N1C[C@@H]2[C@H](c3ccccc31)[C@@H](CO)N2CC1CCCC1 -14.1%
Cc1ccc(S(=O)(=O)N(C)C[C@H]2OCCCC[C@H](C)Oc3ccc(NS(=O)(=O)c4ccccc4)cc3C(=O)N([C@@H](C)CO)C[C@H]2C)cc1 14.5%
CN(C)C(=O)c1cccc(-c2ccc([C@H]3[C@@H](CO)N4CCCCN(S(C)(=O)=O)C[C@H]34)cc2)c1 -13.1%
C[C@@H]1CN([C@@H](C)CO)S(=O)(=O)c2ccc(C#Cc3cccc(F)c3)cc2O[C@H]1CN(C)S(=O)(=O)c1ccccc1F 32.6%
COc1ccc(S(=O)(=O)N(C)C[C@H]2Oc3ncc(/C=C/c4ccccc4)cc3C(=O)N([C@H](C)CO)C[C@@H]2C)cc1 -4.22%
C[C@@H]1CN([C@@H](C)CO)C(=O)Cc2cc(NC(=O)Nc3ccc(F)cc3)ccc2O[C@H]1CN(C)C -11.8%
COc1ccc(NC(=O)N(C)C[C@H]2Oc3c(NS(C)(=O)=O)cccc3C(=O)N([C@@H](C)CO)C[C@H]2C)cc1 1.17%
Cc1noc(C)c1NC(=O)Nc1cccc2c1O[C@H](CN(C)Cc1ccc(Oc3ccccc3)cc1)[C@@H](C)CN([C@@H](C)CO)C2=O 20.2%
CO[C@@H]1CC[C@@H]2CCOc3c(C#N)cccc3C(=O)N(C)C[C@@H](OC)[C@@H](C)C(=O)N(C)C[C@@H]1O2 -4.17%
CCCC#Cc1ccc([C@H]2[C@@H](CO)N3CCCCN(S(=O)(=O)Cc4ccccc4)C[C@H]23)cc1 -4.47%
COc1ccc(NC(=O)Nc2cccc3c2O[C@@H](CN(C)Cc2ccc(C(F)(F)F)cc2)[C@@H](C)CN([C@H](C)CO)C3=O)cc1 -31.3%
C[C@@H]1CN([C@H](C)CO)C(=O)c2cc(NS(=O)(=O)c3cccs3)ccc2O[C@@H](C)CCCCO[C@@H]1CN(C)Cc1ccc(C(F)(F)F)cc1 -13%
C[C@@H]1CN([C@@H](C)CO)S(=O)(=O)c2ccc(C#CC(C)(C)O)cc2O[C@@H]1CN(C)Cc1ccc(-c2ccccc2)cc1 -5.45%
COc1ccc(NC(=O)N(C)C[C@@H]2Oc3cc(C#CCC(C)C)ccc3S(=O)(=O)N([C@@H](C)CO)C[C@H]2C)cc1 1.47%
COc1ccc(S(=O)(=O)N(C)C[C@@H]2Oc3ccc(NC(=O)CCC(F)(F)F)cc3C(=O)N([C@H](C)CO)C[C@H]2C)cc1 4.64%
O=C(NCC[C@H]1CC[C@H](NC(=O)C2CC2)[C@H](CO)O1)c1cc(Cl)cc(Cl)c1 25.4%
C[C@H]1CN([C@@H](C)CO)C(=O)c2c(c3ccccc3n2C)-c2ccccc2CO[C@H]1CN(C)Cc1ccccc1 11.1%
O=C(CCN1CCCCC1)N[C@H]1CC[C@H](CC(=O)N2CCC(Cc3ccccc3)CC2)O[C@@H]1CO -12.6%
CC(C)CC#Cc1ccc2c(c1)O[C@@H](CN(C)C(=O)C1CCCCC1)[C@H](C)CN([C@H](C)CO)S2(=O)=O -7.58%
C[C@H]1CN([C@@H](C)CO)S(=O)(=O)c2ccc(C#CC3CC3)cc2O[C@@H]1CN(C)Cc1ccc(F)cc1 2.42%
COc1ccc(NC(=O)N(C)C[C@H]2Oc3ccc(NS(=O)(=O)c4ccc(OC)cc4)cc3CC(=O)N([C@H](C)CO)C[C@H]2C)cc1 19.2% [at 16 µM]
COc1ccc(S(=O)(=O)Nc2ccc3c(c2)C(=O)N([C@H](C)CO)C[C@H](C)[C@@H](CN(C)Cc2ccc(C(F)(F)F)cc2)OCCCC[C@H](C)O3)cc1 -11.4% [at 7.5 µM]
COc1ccc(S(=O)(=O)N(C)C[C@H]2Oc3cc(C#CC4CC4)ccc3S(=O)(=O)N([C@@H](C)CO)C[C@H]2C)cc1 5.85%
